“And” between values parts separate entries of the source, which are not always exact repeats. Equal entries are not always repeated. Screen size: about 5,500 compounds; about 2,000 (36%) were called active. Another 18% or so got no clear call; they are omitted. Rule as the data show it: active = normalized growth mostly below about 0.91 (no sharp cut-off); inconclusive = no clear call, values can overlap the other calls; inactive = mostly above about 0.92. Some of the results follow.
Test: chemical genetic growth profiling, strain panel (AID 1159580);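 also: tested at 20 µM; growth read once vehicle control cultures reached saturation at 30 °C; 1 = growth at the plate median or of vehicle wells; lower values mean less growth of the strain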
Conditions: S. cerevisiae deletion strains, growth OD

Measured: normalized growth

CNC[C@H](O)c1cccc(O)c1
inactive: locus YAL013W, strain DEP1, active compounds read low 1.01 | locus YAL021C, strain ccr4, active compounds read low 0.979 | locus YAL026C, strain drs2, active compounds read low 0.997 | locus YAL030W, strain snc1, active compounds read low 0.986 | locus YBL061C, strain skt5, active compounds read low 0.988 | locus YBR009C, strain hhf1, active compounds read low 0.995 | locus YBR021W, strain FUR4, active compounds read low 1 | locus YBR023C, strain chs3, active compounds read low 0.986 | locus YBR171W, strain sec66, active compounds read low 0.98 | locus YBR229C, strain ROT2, active compounds read low 1.01 | locus YBR231C, strain swc5, active compounds read low 0.967 | locus YBR279W, strain paf1, active compounds read low 0.991 | locus YCL011C, strain gbp2, active compounds read low 1 | locus YCL016C, strain dcc1, active compounds read low 0.983 | locus YCL029C, strain bik1, active compounds read low 1.02 | locus YCL069W, strain vba3, active compounds read low 0.991 | locus YCR088W, strain abp1, active compounds read low 0.986 | locus YDL005C, strain med2, active compounds read low 0.968 | locus YDL035C, strain GPR1, active compounds read low 1.01 | locus YDL040C, strain nat1, active compounds read low 0.984 | locus YDL074C, strain BRE1, active compounds read low 1.01 | locus YDL101C, strain DUN1, active compounds read low 1.01 | locus YDL134C, strain PPH21, active compounds read low 1.01 | locus YDL185W, strain tfp1, active compounds read low 1.02 | locus YDL192W, strain arf1, active compounds read low 1.02 | locus YDR001C, strain nth1, active compounds read low 0.991 | locus YDR069C, strain doa4, active compounds read low 0.982 | locus YDR101C, strain arx1, active compounds read low 1.02 | locus YDR137W, strain rgp1, active compounds read low 0.966 | locus YDR150W, strain NUM1, active compounds read low 1.01 | locus YDR159W, strain sac3, active compounds read low 0.981 | locus YDR162C, strain NBP2, active compounds read low 1.01 | locus YDR195W, strain ref2 0.91 | locus YDR297W, strain sur2, active compounds read low 0.981 | locus YDR318W, strain mcm21, active compounds read low 1.02 | locus YDR334W, strain swr1, active compounds read low 0.982 | locus YDR335W, strain msn5, active compounds read low 0.99 | locus YDR388W, active compounds read low 1.01 | locus YDR392W, strain spt3, active compounds read low 1 | locus YDR502C, strain sam2, active compounds read low 1.01 | locus YEL003W, strain gim4, active compounds read low 0.989 | locus YEL037C, strain rad23, active compounds read low 0.984 | locus YEL061C, strain CIN8 (second series), active compounds read low 0.99 | locus YEL061C, strain CIN8, active compounds read low 1.01 | locus YER015W, strain faa2, active compounds read low 0.969 | locus YER016W, strain bim1, active compounds read low 0.981 | locus YER110C, active compounds read low 1.02 | locus YER111C, strain swi4, active compounds read low 0.988 | locus YER155C, strain BEM2 (second series), active compounds read low 0.953 | locus YER155C, strain BEM2, active compounds read low 1 | locus YER167W, strain BCK2, active compounds read low 1.01 | locus YFR010W, strain ubp6, active compounds read low 0.976 | locus YGL078C, strain dbp3, active compounds read low 1.01 | locus YGL086W, strain mad1, active compounds read low 1 | locus YGL167C, strain pmr1, active compounds read low 0.983 | locus YGL173C, strain kem1, active compounds read low 0.955 | locus YGL227W, strain vid30, active compounds read low 0.971 | locus YGL240W, strain doc1, active compounds read low 0.95 | locus YGL248W, strain PDE1, active compounds read low 1 | locus YGL253W, strain hxk2, active compounds read low 1.01 | locus YGR078C, strain PAC10, active compounds read low 0.996 | locus YGR135W, strain pre9, active compounds read low 1 | locus YGR229C, strain SMI1, active compounds read low 0.992 | locus YGR252W, strain gcn5, active compounds read low 0.989 | locus YHR013C, strain ard1, active compounds read low 0.982 | locus YHR027C, strain rpn1, active compounds read low 0.99 | locus YHR030C, strain SLT2, active compounds read low 1 and 1.01 | locus YHR079C, strain IRE1 (second series), active compounds read low 1.02 | locus YHR079C, strain IRE1, active compounds read low 1.03 | locus YHR094C, strain hxt1, active compounds read low 1.02 | locus YHR129C, strain ARP1, active compounds read low 1.01 | locus YHR142W, strain chs7, active compounds read low 1 | locus YHR200W, strain rpn10, active compounds read low 1.02 | locus YIL066C, strain RNR3, active compounds read low 1.01 | locus YIL073C, strain SPO22, active compounds read low 1.04 | locus YIL125W, strain kgd1, active compounds read low 1.01 | locus YIR030C, strain dcg1, active compounds read low 1.01 | locus YJL092W, strain hpr5, active compounds read low 0.977 | locus YJL095W, strain BCK1 (second series), active compounds read low 0.98 | locus YJL095W, strain BCK1, active compounds read low 1.01 and 1.02 | locus YJL115W, strain asf1, active compounds read low 0.976 | locus YJL129C, strain trk1, active compounds read low 0.977 | locus YJL134W, strain LCB3, active compounds read low 1 | locus YJL154C, strain vps35, active compounds read low 0.987 | locus YJL164C, strain tpk1, active compounds read low 0.985 | locus YJL166W, strain qcr8, active compounds read low 0.956 | locus YJL168C, strain set2, active compounds read low 1.02 | locus YJL187C, strain SWE1 (second series), active compounds read low 1.01 | locus YJR043C, strain POL32, active compounds read low 0.996 | locus YJR066W, strain TOR1, active compounds read low 0.969 | locus YJR075W, strain HOC1, active compounds read low 1

From PubChem BioAssay AID1159580 (chemical genetic matrix, 2015)
